Among the data in PubChem BioAssay (NCATS) are Potency values, retold here.

The structures appear in SMILES notation. Inconclusive results are not listed. Active and inactive are the calls of the source. Calls follow the shape of the dose curve; as a rule, active = well fitted curve in the direction sought with a large enough effect; inconclusive = small, poorly fitted or top-dose-only effect, or another doubt; inactive = no such curve, though single readings can be large; an effect the other way counts as inactive or inconclusive.

Assay [1] in a line: qHTS of pediatric cancer cell lines to identify multiple opportunities for drug repurposing: Confirmatory screen for BT-37 cells (AID 1347117). Also: potency is read from the fitted curve at half-maximal effect.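 Also: viability measured after 48 h of compound exposure; nearly all actives have a fitted effect of over 55% in size.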 The procedure, abridged:
(§1)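 Viability after 48 h compound treatment at 37C, 500-1,000 cells/well, read as ATP luminescence with CellTiter-Glo. Primary screens used 11-point (MIPE, 0.78 nM-46 µM) or 8-point (NPC, 0.59 nM-46 µM) final concentrations; follow-up screens used 11-point dilutions.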
(In general: qHTS replaces the single test concentration by a dilution series.)

Assay [2] can be described thus: qHTS of pediatric cancer cell lines to identify multiple opportunities for drug repurposing: Confirmatory screen for TC32 cells (AID 1347118).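 Also: potency is read from the fitted curve at half-maximal effect; cells exposed to compound for 48 h before the read; nearly all actives have a fitted effect of over 65% in size.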 The procedure, abridged: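 TC32 cells, 500-1,000/well in growth medium, compound-treated 48 h at 37 °C; viability from CellTiter-Glo luminescence. Primary screen: MIPE 11-point (0.78 nM–46 µM final), NPC 8-point (0.59 nM–46 µM final); confirmatory at 11-point dilutions.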

The nature of assay [3]: qHTS of pediatric cancer cell lines to identify multiple opportunities for drug repurposing: Confirmatory screen for MG 63 (6-TG R) cells (AID 1347119). Also: nearly all actives have a fitted effect of over 55% in size. Also: potency is read from the fitted curve at half-maximal effect. The procedure, abridged: as §1
Assay [4] is described as follows: qHTS of pediatric cancer cell lines to identify multiple opportunities for drug repurposing: Confirmatory screen for U-2 OS cells (AID 1347122). Also: nearly all actives have a fitted effect of over 65% in size. Also: potency is read from the fitted curve at half-maximal effect. Summed up:
as §1

Assay [5] can be described thus: qHTS of pediatric cancer cell lines to identify multiple opportunities for drug repurposing: Confirmatory screen for Rh41 cells (AID 1347123).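 Also: 48 h compound exposure; nearly all actives have a fitted effect of over 60% in size.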 Also: potency is read from the fitted curve at half-maximal effect. The procedure, abridged: as §1
A short description of assay [6]: qHTS of pediatric cancer cell lines to identify multiple opportunities for drug repurposing: Confirmatory screen for RD cells (AID 1347124).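 Also: cells exposed to compound for 48 h before viability readout; nearly all actives have a fitted effect of over 65% in size.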 Also: potency is read from the fitted curve at half-maximal effect. Summed up: as §1
Assay [7] in a line: qHTS of pediatric cancer cell lines to identify multiple opportunities for drug repurposing: Confirmatory screen for Rh30 cells (AID 1347126). Also: nearly all actives have a fitted effect of over 55% in size. Also: potency is read from the fitted curve at half-maximal effect. Summed up:
as §1

Assay [8] can be described thus: qHTS of pediatric cancer cell lines to identify multiple opportunities for drug repurposing: Confirmatory screen for SK-N-SH cells (AID 1347129).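 Also: cells exposed to compound for 48 h before viability read; nearly all actives have a fitted effect of over 60% in size.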 Also: potency is read from the fitted curve at half-maximal effect. Summed up: as §1
Assay [9] relates to Zika virus NS2B-NS3 protease. As to the kind of experiment: Primary screen GU AMC qHTS for Zika virus inhibitors (AID 1347154). Also: nearly all actives have a fitted effect of over 70% in size. Also: potency is read from the fitted curve at half-maximal effect. Summed up: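 Unlinked Zika NS2B hydrophilic domain–NS3 protease complex at 25 nM in 10 mM Tris-HCl pH 8.0, 0.01% Tween 20, with an AMC peptide substrate. Fluorescence change (340/450 nm) over 15 min at room temperature, normalized to controls, fitted to 4-parameter Hill.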

Assay [10] in a line: qHTS of pediatric cancer cell lines to identify multiple opportunities for drug repurposing: Confirmatory screen for Rh18 cells (AID 1347125). Also: nearly all actives have a fitted effect of over 55% in size. Also: potency is read from the fitted curve at half-maximal effect. The procedure, abridged:
as §1

Assay [11] can be described thus: qHTS of pediatric cancer cell lines to identify multiple opportunities for drug repurposing: Confirmatory screen for Saos-2 cells (AID 1347127). Also: nearly all actives have a fitted effect of over 60% in size. Also: potency is read from the fitted curve at half-maximal effect. The procedure, abridged: as §1
The nature of assay [12]: qHTS of pediatric cancer cell lines to identify multiple opportunities for drug repurposing: Confirmatory screen for OHS-50 cells (AID 1347128). Also: potency is read from the fitted curve at half-maximal effect. Summed up:
as §1

Assay [13] is described as follows: qHTS of pediatric cancer cell lines to identify multiple opportunities for drug repurposing: Confirmatory screen for control Hh wild type fibroblast cells (AID 1347121). Also: nearly all actives have a fitted effect of over 70% in size. Summed up: as §1
The test system of assay [14] is Zika virus NS2B-NS3 protease (unlinked). Put plainly: Optimization of GU AMC qHTS for Zika virus inhibitors: Unlinked NS2B-NS3 protease assay (AID 1347151). Also: series mostly up to about 52 µM; nearly all actives have a fitted effect of over 80% in size. Summed up: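 Fluorescence read-out (340 nm ex / 450 nm em) of AMC peptide cleavage, taken immediately and after 15 min at room temperature (~20% conversion). Enzyme was the unlinked NS2B–NS3 complex at 25 nM in Tris pH 8.0 buffer.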

For assay [15], the target named is N-terminal Xaa-Pro-Lys N-methyltransferase 1 (Homo sapiens) (UniProt Q9BV86). Put plainly: qHTS Assay for Inhibitors of N-terminal methyltransferase 1 (NTMT1): LOPAC validation of the NTMT1 SAHH-coupled ThioGlo3 Assay (AID 1347143).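 Also: SAH from peptide methylation measured as thiol fluorescence via SAHH coupling and ThioGlo3; nearly all actives have a fitted effect of over 70% in size.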 Also: potency is read from the fitted curve at half-maximal effect. Summed up: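 Recombinant human NTMT1 (125nM) was pre-incubated 1 min at room temperature with compounds over a concentration range, then a mix of 100uM SAM, 10uM SAHH and 15uM ThioGlo3 (concentrations in added reagent) was added. ThioGlo3 fluorescence (ex 340/em 450nm) after 30 min was normalized to the initial reading.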
N-terminal Xaa-Pro-Lys N-methyltransferase 1 (Homo sapiens), sequence (Q9BV86 whole entry, looked up): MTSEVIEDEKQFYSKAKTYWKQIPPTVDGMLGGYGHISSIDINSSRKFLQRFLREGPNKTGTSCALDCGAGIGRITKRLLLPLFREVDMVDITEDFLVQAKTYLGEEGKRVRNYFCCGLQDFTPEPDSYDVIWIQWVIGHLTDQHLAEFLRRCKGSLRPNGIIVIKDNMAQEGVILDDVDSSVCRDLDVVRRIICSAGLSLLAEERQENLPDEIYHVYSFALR

The subject of assay [16] is Zika virus NS2B-NS3 protease (unlinked complex). Put plainly: Primary screen GU Rhodamine qHTS for Zika virus inhibitors: Unlinked NS2B-NS3 protease assay (AID 1347159). Also: nearly all actives have a fitted effect of over 60% in size. Summed up:
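Noncovalent NS2B hydrophilic domain/NS3 protease complex (25 nM final) in 10 mM Tris-HCl pH 8.0, 0.01% Tween 20, preincubated 15 min with compounds (up to 114 microM), then 1.5 microM Rhodamine110 substrate. Fluorescence change over 15 min fitted to 4-parameter Hill.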

On to `Oc1c(Cl)cc(Cl)c2cccnc12`, for which the Potency in assay [1] was 18.5 µM (active); in assay [2] it was 8.27 µM (active); in assay [3], 11.7 µM (active); in [4] it was 9.27 µM (active); in [5], 14.7 µM (active); in assay [6], 13.1 µM (active). In addition, the Potency in assay [7] is 18.5 µM (active); in assay [8] it was 20.9 µM (active). Also, the Potency result in assay [9] was “inactive”.
For the molecule `CC(C)(C)C(=O)OCOP(=O)(COCCn1cnc2c(N)ncnc21)OCOC(=O)C(C)(C)C`, the Potency in [1] is 3.69 µM (active); in assay [2], 1.17 µM (active); in assay [3] it was 5.22 µM (active); in assay [5], 20.8 µM (active); in [11], 14.7 µM (active); in assay [12], 16.5 µM (active). The Potency result in [4], in [6], in assay [10], in [8] and in [9] was “inactive” each time.
For the molecule `CCc1c2c(nc3ccc(OC(=O)N4CCC(N5CCCCC5)CC4)cc13)-c1cc3c(c(=O)n1C2)COC(=O)[C@]3(O)CC`, the Potency is 0.928 µM (active) in assay [1]; 0.465 µM (active) in [2]; 1.85 µM (active) in assay [3]; 4.14 µM (active) in [5]; 16.5 µM (active) in [10]; 5.85 µM (active) in assay [7]. Besides, the values for the Potency in assay [11], in [12] and in [9] were 1.85 µM (active), 2.61 µM (active) and 5.73 µM (active), respectively. For the same molecule, the Potency entry in [13] was “inactive”.
On to `Cc1cccc(N(C)C(=S)Oc2ccc3ccccc3c2)c1`, for which the Potency entry in [1], in assay [13], in assay [6], in [10], in assay [7] and in [11] was “inactive” throughout. Also, the Potency result in assay [12], in [8] and in [9] was “inactive” each time.
For the molecule `C1CCC(C(CC2CCCCN2)C2CCCCC2)CC1` (stereo unspecified), the Potency entry in assay [9] was “inactive”.
`CC(=O)[C@H]1CC[C@H]2[C@@H]3CCC4=CC(=O)CC[C@]4(C)[C@H]3CC[C@]12C`: the Potency in assay [2] is 5.22 µM (active); in assay [5] it was 18.5 µM (active); in assay [10] it was 23.3 µM (active); in [12], 26.1 µM (active). Moreover, the Potency result in [14] and in [9] was “inactive” each time.
Take `CCN(CC)CCn1c(=O)c(Cc2ccc(OC)cc2)nc2ccccc21`: the Potency entry in assay [14] and in assay [9] was “inactive” in each case.
Take `NC(=O)c1ccc2[nH]ccc2c1`: the Potency entry in [15] and in assay [9] was “inactive” throughout.
In the case of `COc1ccc(C(=O)CC(=O)c2ccc(C(C)(C)C)cc2)cc1`, the Potency result in [13], in [4], in assay [5], in [6], in assay [10] and in assay [7] was “inactive” in each case. Further, the Potency result in assay [11], in assay [12], in assay [8] and in assay [9] was “inactive” in each case.
For `CC(C(=O)O)c1ccc2c(c1)CC(=O)c1ccccc1S2` (stereo unspecified), the Potency entry in [13], in assay [4], in assay [5], in assay [6], in assay [10] and in [7] was “inactive” in each case. For the same molecule, the Potency result in [11], in [12], in assay [8], in [9] and in [16] was “inactive” in each case.
With `CCN(CC)CC#CCOC(=O)C(O)(c1ccccc1)C1CCCCC1` (stereo unspecified), the Potency entry in [14] and in [9] was “inactive” in each case.
With `CC1=C(C(=O)O)N2C(=O)[C@@H](NC(=O)C(N)c3ccccc3)[C@H]2SC1` (stereo partly specified), the Potency result in assay [15], in assay [14] and in [9] was “inactive” each time.
Regarding `CCC(C)(C)c1ccc(CC(C)CN2C[C@@H](C)O[C@@H](C)C2)cc1` (stereo partly specified), the Potency entry in [9] is “inactive”.
In the case of `CC(=O)CC(c1ccccc1)c1c(O)c2ccccc2oc1=O` (stereo unspecified), the Potency result in assay [9] was “inactive”.
For the molecule `S=P(N1CC1)(N1CC1)N1CC1`, the Potency in assay [2] was 4.14 µM (active). Besides, the Potency entry in [3], in assay [13], in [4], in [6], in assay [10] and in assay [7] was “inactive” in each case. Besides, the Potency result in [11], in assay [12] and in [9] was “inactive” throughout.
Take `CCN1CCCC1CNC(=O)c1cc(S(N)(=O)=O)ccc1OC` (stereo unspecified): the Potency in assay [15] is 56.2 µM (active). Further, the Potency result in [14] and in [9] was “inactive” throughout.
